# Legend:
# Type in all cases: functional
# [1] = biological target: Solute carrier family 2, facilitated glucose transporter member 1 (Homo sapiens) (UniProt P11166); experiment: ST_JUDE_LEISH: Cytotoxicity at 2uM final concentration against transgenic Leishmania Mexicana promastigotes LmGLUT1 that are glucose transport deficient and complemented with the human glucose transporter GLUT1. Activity is measured by DNA content using SYBR green in vitro
# [2] = biological target: Hexose transporter 1 (Plasmodium falciparum) (UniProt O97467); experiment: ST_JUDE_LEISH: Cytotoxicity at 2uM final concentration against transgenic Leishmania Mexicana promastigotes LmPfHT that are glucose transport deficient and complemented with the Plasmodium falciparum hexose transporter. Activity is measured by DNA content using SYBR green in vitro
# [3] = biological target: Glucose transporter (Leishmania mexicana) (UniProt O61059); experiment: ST_JUDE_LEISH: Cytotoxicity at 2uM final concentration against transgenic Leishmania Mexicana promastigotes LmGT2 that are glucose transport deficient and complemented with the L. Mexicana glucose transporter 2. Activity is measured by DNA content using SYBR green in vitro
# Solute carrier family 2, facilitated glucose transporter member 1 (Homo sapiens), sequence (P11166 whole entry): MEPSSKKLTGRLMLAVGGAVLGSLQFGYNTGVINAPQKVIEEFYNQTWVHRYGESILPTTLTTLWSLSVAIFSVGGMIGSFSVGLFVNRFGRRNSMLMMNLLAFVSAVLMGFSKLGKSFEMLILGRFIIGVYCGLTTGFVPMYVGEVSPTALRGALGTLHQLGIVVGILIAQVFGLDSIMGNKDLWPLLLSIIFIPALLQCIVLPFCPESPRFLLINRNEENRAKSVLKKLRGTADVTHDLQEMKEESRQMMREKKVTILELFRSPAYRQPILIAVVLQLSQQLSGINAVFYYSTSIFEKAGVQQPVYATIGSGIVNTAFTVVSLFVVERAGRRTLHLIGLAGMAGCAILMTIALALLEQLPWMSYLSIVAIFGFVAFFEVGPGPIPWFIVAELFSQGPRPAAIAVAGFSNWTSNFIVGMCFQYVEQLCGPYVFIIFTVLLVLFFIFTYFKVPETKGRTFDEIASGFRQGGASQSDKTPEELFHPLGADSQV
smiles,measurement,setting,value
Cc1ccc2c(=NN=CC=Cc3ccccc3)cc(C)[nH]c2c1,inhibition,[1],1.49%
same,inhibition,[2],5.52%
same,inhibition,[3],2.88%
COc1ccc(NC(=O)Nc2ccc(-c3ccccc3)cc2)cc1Cn1nc(Cl)c(N2CCCNCC2)cc1=O,inhibition,[1],0.73%
same,inhibition,[2],0.83%
same,inhibition,[3],0.02%
Cc1cc(C(=O)CN2C(=O)NC(C)(c3cccc4ccccc34)C2=O)c(C)n1Cc1ccco1 (stereo not given),inhibition,[1],6.55%
same,inhibition,[2],6.14%
same,inhibition,[3],4.09%
COc1ccc(C2C(C(=O)OC3CCCC3)=C(C)NC3=C2C(=O)CCC3)cc1Br (stereo not given),inhibition,[1],1.02%
same,inhibition,[2],-0.27%
same,inhibition,[3],0.31%
CN(CCN)Cc1ccc(-c2ccc(-c3nc4cc(F)ccc4[nH]3)s2)cc1,inhibition,[1],-0.54%
same,inhibition,[2],0.42%
same,inhibition,[3],-1.71%
CC(=O)Nc1ccc(S(=O)(=O)Nc2c(C)cc(Cc3cnc(N)nc3N)cc2C)cc1,inhibition,[1],-0.22%
same,inhibition,[2],0.02%
same,inhibition,[3],-0.69%
CCN(CC)CCN(Cc1ccc(-c2ccc(C(F)(F)F)cc2)cc1)C(=O)Cn1c(CCc2ccc(F)c(F)c2)cc(=O)c2ccccc21,inhibition,[1],7.8%
same,inhibition,[2],7.35%
same,inhibition,[3],8.28%
CN1CCN(CCCCCCNc2c3ccccc3nc3ccccc23)CC1,inhibition,[1],27.1%
same,inhibition,[2],19.4%
same,inhibition,[3],10.9%
Nc1nc(N)c2c(ccc3nn(Cc4ccccc4)cc32)n1,inhibition,[1],-0.49%
same,inhibition,[2],0.59%
same,inhibition,[3],-0.15%
COCc1cccc(-c2cc(-c3ccc(S(C)(=O)=O)cc3)cnc2N)c1,inhibition,[1],-0.03%
same,inhibition,[2],-0.46%
same,inhibition,[3],-5.63%
COc1cc(NC(=O)c2ccc(-c3ccccc3)cc2)ccc1OCCCN1CCC(c2ccccc2)CC1,inhibition,[1],0.2%
same,inhibition,[2],2.26%
same,inhibition,[3],2.91%
CCCCCCNC(=O)C1Cc2c([nH]c3ccc(Br)cc23)C2(CCN(Cc3ccccc3)CC2)N1 (stereo not given),inhibition,[1],45.6%
same,inhibition,[2],15.5%
same,inhibition,[3],30.9%
CCCC(C)Nc1nc(C)cc(N[C@@H](CC(C)C)C(=O)NC2CCCC2)n1 (stereo not given in full),inhibition,[1],2.53%
same,inhibition,[2],4.34%
same,inhibition,[3],3.26%
COc1ccccc1CNc1nc(Nc2ccccc2C)nc2ccccc12,inhibition,[1],38.4%
same,inhibition,[2],54.5%
same,inhibition,[3],14.4%
CC(=O)c1c(Nc2c(C)cc(C)cc2C)oc(C)cc1=O,inhibition,[1],3.7%
same,inhibition,[2],5.4%
same,inhibition,[3],3.1%
Cc1ccc(Cn2nc(N3CCNCC3)ccc2=O)cc1NC(=O)Nc1ccc(-c2ccccc2)cc1,inhibition,[1],1.5%
same,inhibition,[2],2.27%
same,inhibition,[3],-1.04%
CCOC(=O)c1nc(-c2cccc(F)c2)[nH]c1N,inhibition,[1],1.32%
same,inhibition,[2],0.39%
same,inhibition,[3],2.23%
O=C(/C=C/c1ccc(Cl)c(Cl)c1)NCCCCCN1CCCN(C(=S)Nc2cccc(Cl)c2)CC1,inhibition,[1],0.6%
same,inhibition,[2],-0.74%
same,inhibition,[3],0.17%
c1ccc([C@H]2CN3CCSC3=N2)cc1,inhibition,[1],-0.53%
same,inhibition,[2],2.58%
same,inhibition,[3],-0.34%
CCCCN(C(=O)c1ccccc1Cl)c1nnc(-c2ccccc2C)s1,inhibition,[1],-1.28%
same,inhibition,[2],0.39%
same,inhibition,[3],0.03%
N#Cc1cccc(C(=O)Nc2cccc(-c3ccc(C(=O)Nc4cccnc4)cc3)c2)c1,inhibition,[1],4.01%
same,inhibition,[2],2.59%
same,inhibition,[3],1.36%
COc1cc(NCCCNCc2cn(S(=O)(=O)c3ccccc3)c3ccccc23)nc2ccccc12,inhibition,[1],3.92%
same,inhibition,[2],4.04%
same,inhibition,[3],3.17%
OCc1ccc2nc3c(cc2c1)-c1cccc2cccc-3c12,inhibition,[1],3.6%
same,inhibition,[2],1.82%
same,inhibition,[3],2.11%
N#Cc1ccc(Sc2nnc(-c3ccccc3Cl)n2CC2CCCCC2)cc1[N+](=O)[O-],inhibition,[1],2.9%
same,inhibition,[2],3.12%
same,inhibition,[3],0.82%
Cc1cc(Nc2ccc(C)c(Cl)c2)n2ncnc2n1,inhibition,[1],-2.06%
same,inhibition,[2],-1.7%
same,inhibition,[3],-4.9%
CCOc1cc(C(=O)NCc2cc(Cl)cc(Cl)c2)ccc1-c1nc2cc(Cl)ccc2[nH]1,inhibition,[1],1.6%
same,inhibition,[2],2.18%
same,inhibition,[3],1.11%
CCn1ccc2c(N3CCCS3(=O)=O)cc(C(=O)N[C@@H](Cc3ccccc3)[C@H](O)CNC(C)(C)CCCC(C)C)cc21,inhibition,[1],7.39%
same,inhibition,[2],7.48%
same,inhibition,[3],2.41%
O=C(Nc1cccc(F)c1)N1CCC(CN2CCOC(c3ccccc3)(c3ccccc3)C2)CC1,inhibition,[1],3.49%
same,inhibition,[2],4.01%
same,inhibition,[3],5%
Fc1ccc(OC2CN(c3nccc(NCc4ccccc4Cl)n3)C2)cc1,inhibition,[1],3.81%
same,inhibition,[2],2.84%
same,inhibition,[3],-0.6%
COc1ccc2ccc(F)c(CCN3CCC(NCc4cc5c(cn4)OCCO5)CC3)c2n1,inhibition,[1],8.37%
same,inhibition,[2],14%
same,inhibition,[3],22.4%
CN(C)Cc1c(O)ccc2[nH]c(-c3cccc(F)c3)nc12,inhibition,[1],2.87%
same,inhibition,[2],2.53%
same,inhibition,[3],0.64%
COc1ccc(NC(=O)N2CCCN(CCCCCNC(=O)/C=C/c3ccc(Cl)cc3)CC2)cc1Cl,inhibition,[1],2.15%
same,inhibition,[2],2.96%
same,inhibition,[3],0.93%
CC(C)[C@@H](NC(=O)NC1CCC(CCN2C3CCC2CC(OC(=O)C(CO)c2ccccc2)C3)CC1)C(O)(c1ccccc1)c1ccccc1 (stereo not given in full),inhibition,[1],8.23%
same,inhibition,[2],8.36%
same,inhibition,[3],4.86%
Clc1ccc2nnc(-c3c(Cl)cccc3Cl)n2n1,inhibition,[1],6.63%
same,inhibition,[2],4.09%
same,inhibition,[3],2.05%
Cc1cc(C)cc(Oc2c(C(F)(F)F)oc3c(CN4CC(C)OC(C)C4)c(O)ccc3c2=O)c1 (stereo not given),inhibition,[1],-0.42%
same,inhibition,[2],-1.36%
same,inhibition,[3],1.31%
O=C(N[C@H]1CCN(Cc2ccc(OCCCN3CCCCC3)cc2)C1)c1cc(Cl)cc(Cl)c1,inhibition,[1],1.71%
same,inhibition,[2],7.28%
same,inhibition,[3],2.29%
COc1ccccc1C1CCN(C2CCC(NC(=O)/C=C/c3cccc(Cl)c3F)CC2)CC1 (stereo not given),inhibition,[1],10.5%
same,inhibition,[2],1.32%
same,inhibition,[3],3.14%
O=C(NCCCCN1CCC(c2ccc3ccccc3c2O)CC1)c1ccc(-c2ccc(Cl)cc2)cc1,inhibition,[1],5.43%
same,inhibition,[2],3.32%
same,inhibition,[3],3.45%
O=C(C1CCCC1)N1CCOC(CCN2CCC(c3ccccc3)CC2)(c2ccc(Cl)c(Cl)c2)C1 (stereo not given),inhibition,[1],11.9%
same,inhibition,[2],11.5%
same,inhibition,[3],11.7%
Cc1c(Cl)cccc1N=C(S)NN=Cc1ccccn1,inhibition,[1],1.43%
same,inhibition,[2],2.56%
same,inhibition,[3],-0.2%
Cc1noc(C)c1-c1ccc(C(=C2CCCCCCC2)c2ccc(O)cc2)cc1,inhibition,[1],-4.06%
same,inhibition,[2],-2.9%
same,inhibition,[3],5.39%
COc1cccc(Cc2c(C)nc3nc(N)nc(N)c3c2C)c1,inhibition,[1],-0.08%
same,inhibition,[2],1.04%
same,inhibition,[3],-0.24%
CC1CCN(CCCNc2ccc(C(=O)Nc3ccc(C(F)(F)F)cc3)cc2[N+](=O)[O-])CC1,inhibition,[1],4.71%
same,inhibition,[2],1.65%
same,inhibition,[3],5.07%
Cc1ccc(F)cc1-c1cc(N2CCCN(C(=O)c3ccc(Br)o3)CC2)ncn1,inhibition,[1],0.81%
same,inhibition,[2],0.93%
same,inhibition,[3],-0.08%
Cc1c(-c2cccc(C(C)(C)NCCCN3CCCCC3)c2)cnc(N)c1C,inhibition,[1],-0.39%
same,inhibition,[2],-0.25%
same,inhibition,[3],0.62%
COc1cc(C(=O)NCc2nn(CCN3CCC(N4CCCC4)CC3)cc2-c2ccc(Cl)c(Cl)c2)cc(OC)c1OC,inhibition,[1],-2.77%
same,inhibition,[2],3.08%
same,inhibition,[3],3.75%
N#Cc1ccc(CN2CCCN(c3ccc(NC(=O)c4ccc(F)cc4)cc3)CC2)cc1,inhibition,[1],2.88%
same,inhibition,[2],3.32%
same,inhibition,[3],0.81%
CCNc1cc(C)nc(Nc2ccc(NC(=O)c3ccc(OC)c(OC)c3)cc2)n1,inhibition,[1],5.48%
same,inhibition,[2],1.84%
same,inhibition,[3],2.34%
COc1ccc2nc(N=C3NC4(c5ccccc5)NC(=Nc5nc6ccc(OC)cc6[nH]5)NC4(c4ccccc4)N3)[nH]c2c1 (stereo not given),inhibition,[1],-1.9%
same,inhibition,[2],-0.84%
same,inhibition,[3],-0.87%
O=C(NNC(=O)c1ccc(CN2CCC(c3nc4ccccc4[nH]3)CC2)cc1)Nc1ccc(Oc2ccccc2)cc1,inhibition,[1],2.4%
same,inhibition,[2],2.34%
same,inhibition,[3],1.36%
